Measurements: the supplement of paper PMC10515830
Structures can show the parent of a compound that is named as a salt.

Legend:
Details in all cases: 10 µM; exposure time 6 h
[1] = tested on: Danio rerio larvae (5 dpf); test: difference in excitability vs DMSO (percentage points); higher = more excitable than DMSO
In short: (§1)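 Wild-type 5 dpf zebrafish larvae in 96-well plates were given 100 µL egg water containing library compound at 10 µM final for 6 h. After 3 h of exposure, plates at 28.5 ℃ were photographed every 6 s during a 3-h programme of moving lines and 100 ms, 400Hz tones. Z-LaP Tracker (a DeepLabCut model) quantified each behaviour, averaged over 48 larvae per compound. Values are the compound mean minus the DMSO-vehicle control, in percentage points.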

[2] = tested on: Danio rerio larvae (5 dpf); test: difference in startle response vs DMSO (percentage points); higher = stronger startle than DMSO
In short: as §1

[3] = tested on: Danio rerio larvae (5 dpf); test: difference in activity during first hour vs DMSO (percentage points); higher = more activity than DMSO
In short: as §1

[4] = tested on: Danio rerio larvae (5 dpf); test: difference in habituation to acoustic stimuli vs DMSO (percentage points); higher = more habituation than DMSO
In short: as §1

[5] = tested on: Danio rerio larvae (5 dpf); test: difference in combined optomotor response to red, green and blue moving lines vs DMSO (percentage points); higher = stronger optomotor response than DMSO
In short: as §1

Compound | difference in excitability [1] | difference in startle response [2] | difference in activity during first hour [3] | difference in habituation to acoustic stimuli [4] | difference [5]
CCC[C@@H]1C[C@@H](C(=O)N[C@@H]([C@H]2O[C@H](SC)[C@H](O)[C@@H](O)[C@H]2O)[C@H](C)Cl)N(C)C1 [Clindamycin] | -2.97 | 2.68 | -14.7 | 4.82 | -4.05
O=c1ccn([C@@H]2O[C@H](CO)[C@@H](O)[C@H]2O)c(=O)[nH]1 [Uridine] | -2.47 | -2.07 | 11.4 | -2.41 | 1.41
CCC1=C(C)CN(C(=O)NCCc2ccc(S(=O)(=O)NC(=O)N[C@H]3CC[C@H](C)CC3)cc2)C1=O [Glimepiride] | -3.07 | 2.59 | 2.62 | 3.43 | -2.24
Cc1[nH]c(=O)c(C#N)cc1-c1ccncc1 [Milrinone] | -4.22 | -1.03 | 2.14 | 0.444 | 8.34
C[C@@H](Oc1cc(-c2cnn(C3CCNCC3)c2)cnc1N)c1c(Cl)ccc(F)c1Cl [(R)-Crizotinib] | 11.1 | -4.49 | -3.18 | 0.409 | -0.753
Clc1ccc(CCC(Cn2ccnc2)Sc2c(Cl)cccc2Cl)cc1 (stereo not given) [Butoconazole (nitrate)] | 9.05 | -10.1 | -20.7 | -10.8 | -16.7
Nc1nc(CC(=O)Nc2ccc(CCNC[C@H](O)c3ccccc3)cc2)cs1 [Mirabegron] | 15.7 | -0.811 | 3.64 | -4.56 | 3.08
CN1C2CCCC1CC(NC(=O)c1nn(C)c3ccccc13)C2 (stereo not given) [Granisetron (hydrochloride)] | 5.31 | 0.419 | 15 | 0.641 | 7.51
CC(=O)N1CCN(c2ccc(OCC3COC(Cn4ccnc4)(c4ccc(Cl)cc4Cl)O3)cc2)CC1 (stereo not given) [Ketoconazole] | 8 | 3.5 | -5.85 | -0.327 | 5.96
C[C@@H](O)[C@@H]1NC(=O)[C@H](CCCCN)NC(=O)[C@@H](Cc2c[nH]c3ccccc23)NC(=O)[C@H](Cc2ccccc2)NC(=O)[C@@H](NC(=O)[C@H](N)Cc2ccccc2)CSSC[C@@H](C(=O)N[C@H](CO)[C@@H](C)O)NC1=O [Octreotide (acetate)] | 11.3 | -0.00387 | -5.09 | -0.654 | 0.73
CC(=O)N(CC(O)CO)c1c(I)c(C(=O)NCC(O)CO)c(I)c(C(=O)NCC(O)CO)c1I (stereo not given) [Iohexol] | 1.55 | 0.754 | 5.28 | -1.14 | -0.849
CN(C)C(=O)N[C@H]1CC[C@H](CCN2CCN(c3cccc(Cl)c3Cl)CC2)CC1 [Cariprazine (hydrochloride)] | 11.3 | -2.66 | -2.12 | -3.39 | -1.22
CCN(CC)C(=O)[C@@]1(c2ccccc2)C[C@H]1CN [Levomilnacipran (hydrochloride)] | 9.82 | 0.949 | -23 | -1.84 | -14.2
CN1CCC(=C2c3ccccc3C=Cc3ccccc32)CC1 [Cyproheptadine (hydrochloride hydrate)] | 6.61 | -4.47 | -3.08 | -11.2 | -16.4
CN(CCOc1ccc(CC2SC(=O)NC2=O)cc1)c1ccccn1 (stereo not given) [Rosiglitazone] | 6.79 | -7.02 | 26.9 | -12.6 | -6.71
CC[C@H](Nc1ncnc2[nH]cnc12)c1nc2cccc(F)c2c(=O)n1-c1ccccc1 | 5.3 | 1.19 | -0.052 | -0.933 | 2.36
CCc1cc(C(N)=S)ccn1 [Ethionamide] | -2.77 | -1 | -3.96 | 0.506 | 2.57
CCOC(=O)C1=C(C)NC(C)=C(C(=O)OC)C1c1cccc(Cl)c1Cl (racemic) [(±)-Felodipine] | 0.706 | -2.36 | -22.2 | -10.8 | -16.5
CCCCNC(=O)NS(=O)(=O)c1ccc(C)cc1 [Tolbutamide] | 1.04 | -0.31 | 15.1 | 0.867 | 0.664
NS(=O)(=O)c1cc2c(cc1C(F)(F)F)NC(Cc1ccccc1)NS2(=O)=O (stereo not given) [Bendroflumethiazide] | 1.38 | -5.47 | 3.78 | -7.63 | -4.26
CO[C@H]1C(=O)[C@]2(C)[C@@H](OC)C[C@H]3OC[C@@]3(OC(C)=O)[C@H]2[C@H](OC(=O)c2ccccc2)[C@]2(O)C[C@H](OC(=O)[C@H](O)[C@@H](NC(=O)OC(C)(C)C)c3ccccc3)C(C)=C1C2(C)C [Cabazitaxel] | 6.19 | 4.59 | 13.7 | 3.39 | 2.83
CC(C)(O)CNc1nc(Nc2ccnc(C(F)(F)F)c2)nc(-c2cccc(C(F)(F)F)n2)n1 [Enasidenib] | 15.7 | -3.05 | 12.8 | -6.3 | 2.71
O=P(O)(O)C(O)(Cc1cccnc1)P(=O)(O)O [Risedronate (sodium salt)] | 3.7 | 4.04 | 24.7 | -2.36 | 9.6
CN(Cc1cnc2nc(N)nc(N)c2n1)c1ccc(C(=O)N[C@@H](CCC(=O)O)C(=O)O)cc1 [Methotrexate (hydrate)] | 9.03 | 7.54 | -9.02 | -0.271 | 3.11

Compound | difference in excitability [1] | difference in startle response [2] | difference in activity during first hour [3] | difference in habituation to acoustic stimuli [4] | difference [5]
O=C1CN2Cc3c(ccc(Cl)c3Cl)N=C2N1 [Anagrelide (hydrochloride)] | 11.5 | -3.44 | -9.48 | 7.77 | 3.07
CCCCC(C)(O)C/C=C/[C@H]1[C@H](O)CC(=O)[C@@H]1CCCCCCC(=O)OC (mixture of isomers) [Misoprostol] | 9.78 | 0.222 | -2.79 | 7.1 | -1.41
Clc1ccc(COC(Cn2ccnc2)c2ccc(Cl)cc2Cl)c(Cl)c1 (stereo not given) [Miconazole (nitrate)] | 9.53 | -10.9 | -23.5 | -11.4 | -18.4
COc1cc2nccc(Oc3ccc(NC(=O)NC4CC4)c(Cl)c3)c2cc1C(N)=O [Lenvatinib] | 13.6 | 6.75 | -8.05 | 1.57 | 10.3
CCN(CC)CC#CCOC(=O)C(O)(c1ccccc1)C1CCCCC1 (stereo not given) [Oxybutynin (hydrochloride)] | -4.54 | 8.08 | -11.4 | -8.53 | -10.5
CC(=O)Oc1cc2c(s1)CCN(C(C(=O)C1CC1)c1ccccc1F)C2 (stereo not given) [Prasugrel] | -1.17 | 0.187 | -0.362 | 8.33 | 9.86
Nc1ccn([C@@H]2CS[C@H](CO)O2)c(=O)n1 [Lamivudine] | 0.811 | 2.66 | 9.03 | 2.12 | 2.14
CCCCCCCCCCC[C@@H](C[C@@H]1OC(=O)[C@H]1CCCCCC)OC(=O)[C@H](CC(C)C)NC=O [Orlistat] | 0.283 | 0.288 | 10.8 | 3.74 | 2.67
Cc1ccc(S(=O)(=O)NC(=O)NN2CCCCCC2)cc1 [Tolazamide] | 7.01 | 21.4 | 4.59 | 2.23 | 9.69
CN(C)CCCN1c2ccccc2CCc2ccc(Cl)cc21 [Clomipramine (hydrochloride)] | 0.766 | 1.97 | -14.9 | -3.04 | -3.76
Clc1ccc(C(Cn2ccnc2)OCc2csc3c(Cl)cccc23)c(Cl)c1 (stereo not given) [Sertaconazole (nitrate)] | 4.31 | -8.13 | -18.2 | -10 | -11.3
CC(C)Cc1ccc(C(C)C(=O)O)cc1 (racemic) [(±)-Ibuprofen] | 15.5 | -4.17 | -2.46 | 3.85 | 6.34
Nc1ccn(C[C@@H](CO)OCP(=O)(O)O)c(=O)n1 [Cidofovir] | -2.11 | -1.31 | -7.68 | -3.35 | -5.67
CN(Cc1ccc(C(C)(C)C)cc1)Cc1cccc2ccccc12 [Butenafine (hydrochloride)] | 2.06 | 2.01 | -10.7 | 0.859 | -2.95
CC[C@]1(O)C[C@@H]2CN(CCc3c([nH]c4ccccc34)[C@@](C(=O)OC)(c3cc4c(cc3OC)N(C)[C@H]3[C@@](O)(C(=O)OC)[C@H](OC(C)=O)[C@]5(CC)C=CCN6CC[C@]43[C@@H]65)C2)C1 [Vinblastine (sulfate)] | 11.1 | -3.06 | -6.36 | -2.13 | -3.97
COc1cc(NC(C)CCCN)c2ncccc2c1 (stereo not given) [Primaquine (phosphate)] | 23.1 | -5.2 | 2.45 | -4.94 | -0.724
CO[C@@]1(NC(=O)Cc2cccs2)C(=O)N2C(C(=O)O)=C(COC(N)=O)CS[C@@H]21 [Cefoxitin (sodium salt)] | 2.72 | 3.22 | 3 | 1.06 | 10.4
COC(=O)C1=C(C)NC(C)=C(C(=O)OCCN(C)Cc2ccccc2)C1c1cccc([N+](=O)[O-])c1 (stereo not given) [Nicardipine (hydrochloride)] | 7.46 | -1.35 | 14.3 | -16.5 | -6.14
CCCc1c2oc(C(=O)O)cc(=O)c2cc2c(=O)cc(C(=O)O)n(CC)c12 [Nedocromil (sodium salt)] | -1.27 | 3.78 | -6.98 | 7.47 | -2.49
Nc1nc(NC2CC2)c2ncn([C@H]3C=C[C@@H](CO)C3)c2n1 [Abacavir (sulfate)] | -1.01 | -0.154 | 7.36 | -0.118 | 5.64
CCN(CC)CC(=O)Nc1c(C)cccc1C [Lidocaine] | 4.55 | -4.05 | 10.3 | -4.04 | 1.72
CN(C)CC(c1ccc(O)cc1)C1(O)CCCCC1 (racemic) [(±)-O-Desmethyl Venlafaxine] | 18.2 | -5.6 | -19.3 | -8.93 | -5.4
COc1cc(C)c(/C=C/C(C)=C/C=C/C(C)=C/C(=O)O)c(C)c1C [Acitretin] | 6.34 | -12.5 | 50.6 | -15.4 | -20.9
COc1ccc2c(O[C@@H]3C[C@H]4C(=O)N[C@]5(C(=O)NS(=O)(=O)C6CC6)C[C@H]5/C=C\CCCCN(C)C(=O)[C@@H]4C3)cc(-c3nc(C(C)C)cs3)nc2c1C [Simeprevir (sodium salt)] | 13.8 | -3.43 | 25.2 | 3.8 | 8.38
